# Screens deposited in PubChem BioAssay by National Center for Advancing Translational Sciences (NCATS).
# MARV entry inh = blocks Marburg virus binding or cell entry; actives 6.5% (n = 18,000); AID 720532; Potency, µM (top dose mostly 49.2 µM), for the others: at the top dose activity change, negative = inhibition, actives largely listed as inhibitors; Marburg virus pseudotype entry/binding inhibition, cell-based
# LASV entry inh = blocks Lassa virus binding or cell entry; AID 720533; Lassa virus pseudotyped entry inhibition, cell-based qHTS; Potency, µM (top dose mostly 49.2 µM), inactives show top-dose activity change, negative = inhibition, usual class: inhibitors; actives 4.1% (n = 18,000)
# * = called active by the depositor; u = inconclusive; x = no result given; ! = not confirmed by another sample; [ ] = remark or other dose. Most compounds without a hit are left out; they make up all but 8% or so of the library. Calls follow the shape of the full dose curve; tested in HEK293 cells. % is scaled to controls: 0 for no effect and ±100 for the full control effect; potency is read from the fitted curve at half-maximal effect.
SMILES,MARV entry inh,LASV entry inh
CN1CCN(c2nc3cc(C(F)(F)F)ccc3n3cccc23)CC1,28µM*!,-22%
C=CCN1Cc2ccccc2Oc2ccc(Cl)cc2S1(=O)=O,9%,42%
O=S1(=O)CCSCCN1Cc1ccc(Br)cc1,6%,17%
Cc1ccc(CN2[C@@H](C)[C@@H](c3ccccc3)Oc3c(Cl)cccc3S2(=O)=O)cc1,u,2%
COC(=O)[C@@H]1C[C@@H](NC(=O)c2cccc3c(C)c(C)[nH]c23)CN1Cc1cccc2ccccc12,1.8µM*,3.5µM*
CCCCCC(=O)N1C[C@@H](O)[C@H](n2cc(COC(=O)c3ccccc3)nn2)C[C@H]1c1ccc(OC)cc1,-17%,11%
N#C/C(=C\c1ccc(O)c(O)c1)C(=O)NCCCNC(=O)/C(C#N)=C/c1ccc(O)c(O)c1,-31%,-21%
C=C(C#Cc1ccc(OC)cc1)CCN1C=C(C(=O)OCC)C(c2ccccc2)NC1=O (stereo unspecified),6%[8.59 µM],32%[8.59 µM]
CC1=C(C/C=C(\C)CCC[C@H](C)CCC[C@H](C)CCCC(C)C)C(=O)c2ccccc2C1=O,-2%,-16%
COc1cc2c(cc1O)CCN[C@]21CS[C@@H]2c3c(OC(C)=O)c(C)c4c(c3[C@H](COC1=O)N1[C@@H]2[C@H]2c3c(cc(C)c(OC)c3O)C[C@@H]([C@@H]1O)N2C)OCO4,u,40µM*!
OC(CCN1CCCCC1)(c1ccccc1)c1ccccc1,8.9µM*,u
CCCSc1cc(OC)c(CCN)cc1OC,22µM*,u
O=C(N[C@H]1CN2CCC1CC2)c1ccc(Cl)cc1,u,-10%
CO[C@H]1[C@H](NC(=O)c2ccco2)c2ccccc2C12CCN(Cc1cc(Cl)ccc1O)CC2,u,-28%
Cc1ccc(C2(O)CCN(CCCC(=O)c3ccc(F)cc3)CC2)cc1,u,-18%
CCN(CC)CCCCCCCCOC(=O)c1cc(OC)c(OC)c(OC)c1,13µM*,25µM*
c1ccc(COC[C@H]2CO2)cc1,10%,4%
C[CH2][Hg][S]c1ccccc1C(=O)O,u,1.1µM*
CC(C)OC(=O)[C@H](C)NC(=O)N1CCc2nc(COc3ccccc3)c3c(c2C1)CO[C@@H](C)C3,-36%[8.59 µM],-31%[8.59 µM]
CN(C)CCC(c1ccc(Br)cc1)c1ccccn1 (stereo unspecified),10µM*,-5%
Cc1c(C(=O)N(C)C2CCCCC2)sc2nc3ccc(N)cc3n12,22µM*,u
c1ccc2sc(C3(N4CCCCC4)CCCCC3)cc2c1,11µM*,u
Nc1nccc(-c2c(-c3ccc(F)cc3)ncn2C2CCNCC2)n1,u,-13%
COC(=O)C1=C(C(=O)OC)[C@@H]2N(Cc3ccccc3)c3ccccc3[C@@]23CCC(=O)N(CCc2ccccn2)C3=N1,u,-23%[8.59 µM]
CC(=O)c1ccc(F)c(-c2cc(C)cc3c2OC(CNC(=O)Cc2ccc4c(c2)OCO4)C3)c1 (stereo unspecified),-3%,-9%
SMILES,MARV entry inh,LASV entry inh
COC(=O)c1ccc(CN2C(=O)[C@@]3(CC(C)=CC[C@@H](COc4ccccc4)O3)c3ccccc32)cc1,9%[8.59 µM],-20%[8.59 µM]
COC(=O)C(C)c1ccc(C(=O)c2cccs2)cc1 (stereo unspecified),4%,0%
CC(=O)c1ccc(C(=O)NCC2Cc3cccc(-c4ncccn4)c3O2)cc1 (stereo unspecified),u,4%
CO/N=C(\C(=O)N[C@@H]1C(=O)N2C(C(=O)O)=C(CSC(=O)c3ccco3)CS[C@H]12)c1csc(N)n1,13%,-9%
CCCCCCC#C[C@@H]1C=C[C@H](OC(=O)OCC)[C@@H](COC(=O)OCC)O1,-12%[8.59 µM],-29%[8.59 µM]
C[C@@H]1[C@@H](c2ccccc2)Oc2c(Cl)cccc2S(=O)(=O)N1Cc1cccc(F)c1,-45%,-18%
Cc1ccc(O)c2ncccc12,33%,12%
Cc1ncc(COP(=O)(O)O)c(CN)c1O,1%,-9%
COc1cc2c(cc1OC)[C@H](C)N(CC1C(=O)O[C@@H]3C[C@@]4(C)CCC[C@H](C)[C@@]45OC5[C@H]13)CC2 (stereo partly specified),13µM*,-32%
